Measured values published in PubChem BioAssay AID1347072 (National Center for Advancing Translational Sciences (NCATS), 2019).
The campaign covered roughly 44,000 compounds. Fewer than 10 were called active. Not shown: some 2% with an inconclusive outcome. Calls come from the whole dose curve; as a rule, active = well fitted curve in the direction sought with a large enough effect; inconclusive = small, poorly fitted or top-dose-only effect, or another doubt; inactive = no such curve, though single readings can be large or run the other way. A selection follows.

molecular target: Galactokinase (Homo sapiens) (UniProt P51570); assay: qHTS Assay for Inhibitors of Human Galactokinase (GALK): NCGC Sytravon Library Screen; conditions: recombinant GALK, Kinase-Glo ATP luminescence, 1 h; series mostly up to 57.5 µM; activity, negative = inhibition: at the top concentration;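 note: plate controls were full GALK reaction for no effect and reaction lacking GALK for full effect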
Excerpt: Inherited deficiency of galactose-1-phosphate uridyltransferase (GALT) can result in a potentially lethal disorder called Classic Galactosemia (OMIM 230400). Several lines of evidence indicate that an elevated level of galactose-1-phosphate (gal-1-p), the product of galactokinase (GALK), is a major, if not sole, pathogenic mechanism in patients with classic galactosemia. Therefore, finding inhibitors of GALK is a potential novel therapy for this inherent metabolic disease and is the long term goal of this project. This screen is run against the NCGC Sytravon compound library collection. GALK (provided by Kent Lai) was assayed using ATP and D-(+)-Galactose (Sigma-Aldrich cat# G0750) as substrates. Promega Kinase-Glo Plus technology was used to detect kinase activity. Reactions with and without GALK were used as negative and positive controls together with Protein Tyrosine Phosphatase CD45 inhibitor (EMD Bioscience cat# 540215) which is shown to inhibit GALK activity. Decrease in activity corresponds to inhibition of the enzyme is the desired outcome for this assay. NIH Molecular Libraries Probe Production Network [MLPCN] NIH Chemical Genomics Center [NCGC] Grant: R03 MH085689-01 PI Name: Kent Lai Ph.D., University of Utah
NCGC Assay Protocol Summary: Three uL/well of ATP-buffer solution (35 uM ATP, 20mM HEPES pH8.0, 5 mM MgCl2, 60 mM NaCl, 1 mM DTT, 0.01% BSA final concentration) was dispensed into 1536-well, assay plates (Greiner, solid white medium-binding plates) with Aurora Discovery BioRAPTR Flying Reagent Dispenser (FRD; Beckton-Dickenson). Compound solution (23 nL) was transferred to the assay plate using the Kalypsys 1536-pin tool. One uL/well GALK-galactose solution (5 nM GALK, 100 uM galactose, 20 mM HEPES pH8.0, 5 mM MgCl2, 60 mM NaCl, 1 mM DTT, 0.01% BSA final concentration) was then added using the FRD yielding a total kinase reaction volume of 4 uL/ well. After 1 hour of room temperature incubation, 4 uL Kinase-Glo Plus reagent was added for a final assay volume of 8 uL/ well. Luminescence was detected with the ViewLux plate reader (Perkin Elmer, Waltham, MA) after 10 min incubation using a 1 sec exposure time and 2x binning.

Sequence of Galactokinase (Homo sapiens) (P51570 whole entry, looked up): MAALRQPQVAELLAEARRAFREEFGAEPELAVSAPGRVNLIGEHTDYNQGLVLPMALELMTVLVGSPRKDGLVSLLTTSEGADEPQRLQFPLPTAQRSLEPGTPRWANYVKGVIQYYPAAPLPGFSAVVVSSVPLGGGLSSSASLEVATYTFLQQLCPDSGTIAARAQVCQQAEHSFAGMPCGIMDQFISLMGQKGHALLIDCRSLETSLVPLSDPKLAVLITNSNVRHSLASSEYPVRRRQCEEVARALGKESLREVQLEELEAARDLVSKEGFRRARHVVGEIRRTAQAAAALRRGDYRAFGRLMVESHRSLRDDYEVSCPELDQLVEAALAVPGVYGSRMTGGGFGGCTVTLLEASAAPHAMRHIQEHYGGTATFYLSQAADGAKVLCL

activity, negative = inhibition, inactive:
CCc1nc(-c2cc(S(=O)(=O)N3CCN(c4ccc(OC)cc4)CC3)ccc2OC)no1 3.93%
Cc1ccc(NC(=O)Cn2c(=O)n(-c3ccccc3)c(=O)c3c4c(sc32)CCCC4)cc1 6.16%
COc1cccc(CNC(=O)CN2C(=O)CCc3cc(S(=O)(=O)N4CCOCC4)ccc32)c1 -0.942%
C#CCOc1ccc(C2CC(=O)Nc3c2c(C)nn3-c2nc(C)cc(C)n2)cc1 (stereo not given) -0.329%
Cc1cccc(NC(c2cccc(F)c2)c2ccc3ccc(C)nc3c2O)n1 (stereo not given) -1.92%
O=C(CCS(=O)(=O)c1cc(Br)cc2c1N(C(=O)C1CC1)CC2)Nc1ccc(Br)cc1F 1.92%
CCOC(=O)c1ccc(N2C(=O)c3n[nH]c(-c4ccco4)c3C2c2ccc(O)cc2)cc1 (stereo not given) 0.26%
O=C(CC1Oc2ccc(Cl)cc2NC1=O)NCc1ccccc1 (stereo not given) -9.65%
COc1ccc(-n2c(C)nc3c(cnn3-c3ccc(F)cc3)c2=O)cc1 6.98%
COc1ccc(CCN2C(=O)N(c3cccc(OC)c3)C(=O)C2CC(=O)Nc2ccccc2)cc1 (stereo not given) 4.98%
COc1ccc(CCNC(=O)CCc2c(C)nc3c(c(C)nn3-c3ccc(C)c(C)c3)c2C)c(OC)c1OC -1.7%
O=C1CCCc2cc(S(=O)(=O)N3CCCC(C(=O)NCc4ccccc4)C3)ccc2N1 (stereo not given) 0.641%
COc1ccccc1NC(=O)CSc1oc(-c2ccco2)nc1S(=O)(=O)c1ccc(Br)cc1 -0.198%
O=C(CSc1cn(CC(=O)N2CCOCC2)c2ccccc12)Nc1ccccc1 -10.9%
CCCNc1ncnc2c1c(-c1ccccc1)cn2-c1ccc(OCC)cc1 -0.973%
COc1cccc(CNC(=O)c2ccc3c(c2)sc2nc(-c4cccc(OC)c4)cn23)c1 1.05%
COc1ccc(NC(=O)N2CCCn3nc(C)cc32)cc1OC 1.03%
CC(C)c1ccc(NC(=O)Cn2c3ncccc3c(=O)n2-c2ccccc2)cc1 -0.715%
Cc1cn(C)c(CC(=O)NCc2ccc(Cl)cc2)c1C(=O)O -2.28%
O=C(NCc1ccccc1)C1CCN(S(=O)(=O)c2ccc3[nH]c(=O)ccc3c2)CC1 2.14%
Cc1cc(C)c(NC(=O)CCc2c(C)nc3c(c(C)nn3C(C)(C)C)c2C)c(C)c1 0.89%
CCOC(=O)c1ccc(NC(=O)CSc2nc3c([nH]c4ccccc43)c(=O)n2C)cc1 -9.08%
COc1cccc(NC(=O)c2csnn2)c1 -5.21%
CCc1nc2c(cnn2-c2ccc(C)cc2)c(=O)n1-c1ccc(C)cc1 8.26%
CCC1(C)CC(=O)c2c(ccc3oc(C(=O)Nc4ccc(C(C)=O)cc4)c(C)c23)O1 (stereo not given) -4.05%
COc1ccc2oc(-c3ccc(C)c(NC(=O)c4sc5ccccc5c4Cl)c3)nc2c1 -14.9%
CCOC(=O)Cn1c(=O)n(-c2ccccc2OC)c2nc(-c3cccc(F)c3)nc(C(N)=O)c21 0.826%
Cc1ccc(NC(=O)c2cn3c4c(ccc(Cl)c4c2=O)OC(C)C3)cc1C (stereo not given) -3.8%
CCCCS(=O)(=O)c1oc(-c2cccs2)nc1S(=O)(=O)c1ccccc1 3.76%
O=C(CSc1ncc(CO)n1Cc1ccc(F)cc1)NCc1ccco1 -0.478%
CNc1ccc(-c2nc(-c3ccccc3C)no2)cc1[N+](=O)[O-] -1.05%
CCc1ccccc1NC(=O)Cn1c(=O)n(-c2cccc(C)c2)c(=O)c2c1c1cc(OC)ccc1n2C 3.81%
CCOC(=O)c1c(S(=O)(=O)N2CCCC(C(=O)NCc3cccc(C)c3)C2)c(C)n(C)c1C (stereo not given) 3.27%
CCOc1ccccc1NC(=O)c1ccc2c(c1)CCN2S(=O)(=O)c1ccc(C)cc1 2.78%
CCOc1ccc(CNC(=O)C2CCN(c3nnc(-n4cccc4CNc4ccc(C)cc4)s3)CC2)cc1OC 5.96%
CCN1C(=O)c2ccccc2Sc2ccc(NC(=O)Cc3ccc(OC)cc3)cc21 -0.32%
Cc1ccc(C)c(S(=O)(=O)c2nnn3c2nc(N2CCOCC2)c2sccc23)c1 4.67%
Cc1ccc(NC(=O)C2CCN(S(=O)(=O)c3cc(-c4noc(C)n4)ccc3C)CC2)c(C)c1 -1.9%
CCCC(=O)Nc1ccc2oc(-c3ccc(O)c(Br)c3)nc2c1 -1.85%
O=S(=O)(c1ccc(C2CCCCC2)cc1)N1CCN(c2ccc(Cl)c(Cl)c2)CC1 6.36%
COc1ccc(-c2nn(CC(=O)NC3CCCC3)c3c2cnc2ccc(F)cc23)cc1 2.49%
Cc1ccc2oc(=O)c3cnn(CC(=O)NCc4ccccc4Cl)c3c2c1 -10.1%
Cc1ccc(CN(C(=O)COc2ccc(Cl)cc2C)C2CCS(=O)(=O)C2)o1 (stereo not given) -0.903%
CCN(CCCNC(=O)c1cc(Nc2ccc(OC)cc2)nc2ccccc12)c1cccc(C)c1 -1.53%
Cc1c(C)n(Cc2ccc(Cl)cc2)c2ccc(C(=O)N3CCN(c4ccccc4F)CC3)cc12 0.706%
Cc1ccc(OCCSc2nc3ccc(NC(=O)COc4ccc(C)cc4)cc3s2)cc1 0.194%
CCSc1nnc(NC(=O)c2cc(=O)c3cc(C)c(C)cc3o2)s1 -0.836%
O=C(CS(=O)(=O)c1cccc2nsnc12)N1CCN(c2cccc(Cl)c2)CC1 -5.52%
Cc1nc2ccn(Cc3cccnc3)c(=O)c2cc1C(=O)N1CCN(c2ccccc2F)CC1 -1.96%
O=C(CSc1nc2nccnc2c(=O)n1CCc1c[nH]c2ccccc12)Nc1ccccc1F 3.23%
CCn1cc(C(=O)OCC(=O)Nc2cc(C)cc(C)c2)c(=O)c2ccc(C)nc21 -3.36%
CCN1CCN(Cc2c(O)ccc3oc(C)c(C(=O)Nc4ccc(C)cc4C)c23)CC1 4.89%
CC1CCCN(c2csc3ccc(F)cc3c2=O)C1 (stereo not given) -1.87%
Cc1ccccc1CNC(=O)c1cccc(NC(=O)c2nsc3ccccc23)c1 2.23%
CN(Cc1ccco1)S(=O)(=O)c1nnc(NC(=O)c2ccccc2)s1 0.829%
Cc1ccc(F)cc1S(=O)(=O)N1CCC(c2nc3ccccc3s2)CC1 -6.17%
CCn1c2ccccc2c2cc(CN3CCN(Cc4cccc(Cl)c4)CC3)ccc21 -18.5%
CN(Cc1ccccc1)S(=O)(=O)c1ccc(F)c(C(=O)Nc2cccc(Cl)c2Cl)c1 -0.737%
O=C(Nc1cccc2cccnc12)c1cccc2c(Br)cccc12 0.56%
CCOc1ccc(NC(=O)c2cc3c(=O)n(Cc4cccs4)ccc3nc2C)cc1 -0.316%
CCOc1ccccc1NC(=O)CN1CCCN(Cc2cccc(Cl)c2)S1(=O)=O 0.419%
CCOCCCNC(=O)c1c(NC(=O)Cc2coc3ccc(C)cc23)sc2c1CCC2 0.78%
CCc1nn(CCCC(=O)NCc2ccc(C)cc2)c(=O)c2cc3occc3n12 -3.24%
CCOc1ccc(N(Cc2ccccc2)C(=O)c2nc(S(C)(=O)=O)ncc2Cl)cc1 9.16%
CCCN(CCC)C(=O)Cn1c(=O)n(-c2ccc(Cl)cc2)c(=O)c2c3c(sc21)CCCCC3 5.05%
Cc1ccc(Cl)cc1NC(=O)CSc1nccn1C -7.44%
CCN(CC)S(=O)(=O)c1ccc2c(c1)c(=O)c(C(=O)N1CCN(c3cccc(Cl)c3)CC1)cn2C 9.01%
COc1ccc(CCNC(=O)CCCCn2c(=O)c3ccccc3n(Cc3ccccc3)c2=O)cc1OC -5.81%
O=C(NCCc1ccc(Cl)cc1)c1ccc2nc(CCc3ccccc3)oc2c1 -1.58%
Cc1oc2ncn(CC(C)C)c(=O)c2c1C(=O)N1CCN(c2ccccc2F)CC1 1.39%
CCCNC(=O)c1ccc(Cn2c(SCC(N)=O)nc3ccccc3c2=O)cc1 0.439%
CCOC(=O)c1cc(NC(=O)c2ccc(F)cc2)c(=O)n2c1oc1ccccc12 0.179%
COc1ccc(-n2c(=O)c3c(c4cc(OC)ccc4n3C)n(Cc3cccc(C)c3)c2=O)cc1 0.514%
Cc1cccc(N2CCN(c3c(CN4CCCC4)c(=O)oc4ccccc34)CC2)c1C 1.96%
O=C(Nc1nnc(S(=O)(=O)N2CCCc3ccccc32)s1)c1cccc(F)c1 2.61%
CC(C)c1ccc(NC(=O)CN(C)S(=O)(=O)c2ccc3c(c2)c(=O)n(C)c(=O)n3C)cc1 10.7%
Cc1ccccc1CN1CCC(CNC(=O)c2c(C)oc3ncnc(N4CCCCC4)c23)CC1 0.952%
CCOc1ccc(CNC(=O)C2CCCN(S(=O)(=O)N(CC)c3ccc(OCC)cc3)C2)cc1 (stereo not given) 1.86%
COC(=O)c1ccccc1NC(=O)C(Cc1ccccc1)N1Cc2ccccc2C1=O (stereo not given) -3.55%
O=C(NCCc1csc(-c2ccc(C(F)(F)F)cc2)n1)C(=O)Nc1ccc(F)c(Cl)c1 1.81%
Cc1oc2ccc(O)c(CN3CCC(C)CC3)c2c1C(=O)Nc1ccccc1 2.63%
O=C(CC(c1cccs1)N1Cc2ccccc2C1=O)Nc1ccc(F)c(F)c1 (stereo not given) -2.34%
COc1ccccc1NC(=O)Cn1cnc2ccc(S(=O)(=O)N3CCC(C)CC3)cc2c1=O -0.99%
CCc1cccc(-n2nnc(-c3nsc(NC(=O)c4ccc(C)cc4)n3)c2C)c1 4.26%
Cc1cccc(-n2ccnc2SCC(=O)Nc2cc(C(F)(F)F)ccc2Cl)c1 -0.723%
COc1ccc(-c2nc3scc(CCNS(=O)(=O)c4cc(F)ccc4OC)n3n2)cc1OC -4.76%
C=Cc1ccc(Cn2c(C(=O)O)c(CNC3CCCC3)c3ccc(C)cc32)cc1 2.49%
CCS(=O)(=O)N1CCC(n2c(C)nc3cccnc32)CC1 -3.09%
Cc1ccc(C(=O)CSc2nc(-c3ccccc3)nc3c2CCCC3)c(C)c1 0.195%
Cc1ccc(C(=O)NCCSc2c(C)[nH]c3ccccc23)cc1C 5.45%
COc1ccc(CCNC(=O)c2c3c(nc4ccccc24)C(=O)N(C2CCCCC2)C3)cc1OC -0.522%
Cc1ccc(CNC(=O)c2ccc(CS(=O)Cc3cccc(Cl)c3)o2)cc1 (stereo not given) 4.65%
CC1Cc2cc(S(=O)(=O)CCC(=O)Nc3ccc(F)c(Cl)c3)ccc2N1C(=O)C1CC1 (stereo not given) 0.973%
CCCN1CCN(CCCNC(=O)c2cnn(-c3ccc(C)cc3)c2-n2cccc2)CC1 -0.365%
Cn1c(=O)c2c(SCC(=O)NCC3CCCO3)nc(-c3ccccc3F)nc2n(C)c1=O (stereo not given) -0.321%
